Laboratory results reported in PubChem BioAssay AID2613 (National Center for Advancing Translational Sciences (NCATS), 2010).
Records with an inconclusive call do not appear. Active and inactive are the calls of the source. Calls follow the shape of the dose curve; as a rule, active = well fitted inhibition curve with a large enough effect; inconclusive = small, poorly fitted or top-dose-only effect; inactive = flat fitted curve, though single readings scatter.

These compounds were tested against Lysosomal acid glucosylceramidase (Homo sapiens) (UniProt P04062) (assay: qHTS Assay for Inhibitors and Activators of N370S glucocerebrosidase as a Potential Chaperone Treatment of Gaucher Disease: Activity in N370S Spleen Homogenate Using a Red Fluorescent Substrate). Conditions: red fluorogenic substrate; series mostly up to 49.6 µM; activity change, negative = inhibition: at the top concentration.
Chain of Lysosomal acid glucosylceramidase (Homo sapiens) (P04062 whole entry N409S): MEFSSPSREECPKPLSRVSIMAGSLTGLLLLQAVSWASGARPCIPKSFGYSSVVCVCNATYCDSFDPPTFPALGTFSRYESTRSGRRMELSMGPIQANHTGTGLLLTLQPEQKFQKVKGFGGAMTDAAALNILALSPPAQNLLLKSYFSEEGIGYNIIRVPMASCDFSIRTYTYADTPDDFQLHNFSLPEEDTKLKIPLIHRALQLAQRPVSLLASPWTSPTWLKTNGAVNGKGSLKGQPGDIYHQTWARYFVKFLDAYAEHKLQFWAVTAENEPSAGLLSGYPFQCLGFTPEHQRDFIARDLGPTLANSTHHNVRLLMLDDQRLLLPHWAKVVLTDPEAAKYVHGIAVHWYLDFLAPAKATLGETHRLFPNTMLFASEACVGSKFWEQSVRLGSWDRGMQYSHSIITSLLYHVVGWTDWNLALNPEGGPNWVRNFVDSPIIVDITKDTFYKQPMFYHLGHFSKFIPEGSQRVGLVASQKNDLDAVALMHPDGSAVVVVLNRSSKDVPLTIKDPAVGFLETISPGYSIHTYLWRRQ
Text: NIH Chemical Genomics Center [NCGC]
NIH Molecular Libraries Probe Production Centers Network [MLPCN]
Assay Submitter (PI): Wei Zheng
Glucocerebrosidase (GC) catalyzes the hydrolysis of beta-glucocerebroside to glucose and ceramide in lysosomes. Mutations in the glucocerebrosidase gene result in Gaucher disease, an autosomal recessive lysosomal storage disorder. Many of the mutations encountered in patients with Gaucher disease are missense alterations that may cause misfolding, decreased stability and/or mistrafficking of this lysosomal protein. […] These inhibitors include iminosugar analogs and three non-iminosugar inhibitors identified from a previous HTS of 62,000 compounds with the wild type recombinant enzyme. However, the enhancement of enzyme activity by the chaperone action of an enzyme inhibitor must be balanced against the direct inhibition of the enzyme. An enzyme activator could also function as a chaperone by binding to the enzyme and helping to correct its misfolding and mistrafficking. While activators for GC have not yet been identified, they may have better therapeutic potential than inhibitors. Therefore the discovery and development of chemical activators may provide a new strategy for the chaperone therapy.
We have optimized a new assay using N370S mutant GC derived from the spleen of a Gaucher patient. […] In addition, the MLPCN compound library has expanded, which increases the chance of finding new and better probes.
This confirmation assay tests for compound activity in spleen homogenate from a patient homozygous for the N370S mutation using an alternate resorufin-based substrate.
NCGC Assay Protocol Summary:
This is a fluorogenic enzyme assay with resorufin-beta-D-glucopyranoside as the substrate and mutant N370S glucocerebrosidase from human spleen homogenate as the enzyme preparation. Upon the hydrolysis of this fluorogenic substrate, the resulting product, […] which can be detected by a standard fluorescence plate reader. Data were normalized to the controls for basal activity (without enzyme) and 100% activity (with enzyme). The AC50 values were determined from concentration-response data modeled with the standard Hill equation.
Assay buffer: 50 mM citric acid (titrated with potassium phosphate to pH 5.0), 100 mM potassium chloride, 10 mM sodium chloride, 1 mM magnesium chloride, 0.01% Tween-20.
1536-well assay protocol:
(1) Add 2 ul/well of spleen homogenate (27 ug final)
(2) Add 23 nL compounds in DMSO solution. The final titration was 0.5 nM to 58 uM.
(3) Add 2 ul of substrate (1 mM final)
(4) Incubate at 37C for 40 min.
(5) Add 2 ul stop solution (1M NaOH and 1M Glycine mixture, pH 10)
(6) Detect the assay plate in a ViewLux plate reader (PerkinElmer) with Ex=365 nm and Em=440nm.
Keywords: Glucocerebrosidase, beta-glucosidase, Gaucher Disease, pharmacological chaperone, chaperone therapy, high throughput screening, glucocerebrosidase inhibitor, MLSMR, MLSCN, NIH Roadmap, qHTS and NCGC

Activity change, negative = inhibition, inactive:
O=C(Nc1nccs1)c1ccc(NS(=O)(=O)c2ccc(Cl)cc2)cc1 -6.72%, COC(=O)c1ccccc1NC(=O)c1ccc2c(c1)C(=O)N(Cc1ccccc1)C2=O 4.22%, Cc1cc(N2CCOCC2)nc2ccc(NC(=O)CCC(=O)NC3CCCCC3)cc12 -14.8%, Oc1ccccc1Nc1nc(NCC2CCCO2)c2ccccc2n1 (stereo not given) -14.9%, CSc1ccc(NC(=O)Nc2cc(C)ccn2)cc1 -0.0114%, COc1cccc(NC(=O)CSc2nc3ccccc3c(=O)n2Cc2cccs2)c1 -4.03%, CC(=O)Nc1ccc(NC(=O)COc2ccccc2C(=O)Nc2cccc(Cl)c2Cl)cc1 -0.549%, COc1cc(OC)cc(C(=O)N[C@H](C(=O)OCC(=O)Nc2cccc(F)c2)C(C)C)c1 -11.2%, Cc1cc(Nc2cccc(Cl)c2)nc2ccc(NC(=O)C3CCC(C)CC3)cc12 (stereo not given) -11.8%, O=C(CSc1nccc(-c2cccs2)n1)Nc1cccc(Cl)c1 -1.32%, O=C(Nc1cc(Br)ccc1O)c1cnn2c(C(F)F)cc(C3CC3)nc12 0.46%, O=C(Nc1ccccc1)c1ccc(NS(=O)(=O)c2ccccc2)cc1 7.4%, Cc1cc(C)n2ncc(C(=O)Nc3cccc(O)c3)c2n1 -4.31%, Cc1cccc(/C=N/NC(=O)NC23CC4CC(CC(C4)C2)C3)n1 -9.91%, N#Cc1ccccc1Sc1ccccc1C(=O)OCC(=O)NC12CC3CC(CC(C3)C1)C2 -6.41%, CCC(C)c1ccc(NC(=O)c2cnn3c(C(F)F)cc(C)nc23)cc1 (stereo not given) 4.93%, COc1ccccc1NC(=O)COc1ccccc1C(=O)Nc1ccccc1 -5.3%, O=c1cc(N2CCCCC2)c(-c2ccccc2)nn1Cc1c(Cl)cccc1Cl -2.62%, CCCCNC(=O)c1ccc(NS(=O)(=O)c2ccccc2)cc1 -6.21%, CCCNC(=O)COC(=O)c1ccccc1OCC(=O)Nc1ccc(Br)cc1 -0.819%, CCOc1ccccc1NC(=O)CN(c1ccc(C)cc1)S(=O)(=O)c1c(C)noc1C 3.15%, COc1ccccc1C(=O)COC(=O)c1ccccc1OCC(=O)Nc1ccc(SC(F)F)cc1 1.36%, CC1CC(C)CN(C(=O)CSc2nc(Cc3cccs3)nc3ccccc23)C1 (stereo not given) -2.19%, COc1cc2c(cc1NC(=O)COC(=O)[C@@H](NC(=O)c1ccccc1)C(C)C)oc1ccccc12 -5.59%, CCc1ccc(NC(=O)c2cnn3c(C(F)F)cc(C)nc23)cc1 -11.1%

Potency, active:
Cc1ccc(C)c(N2CCN(C(=O)CCC(=O)Nc3ccc4nc(N5CCOCC5)cc(C)c4c3)CC2)c1 15.8 µM, Cc1cc(N2CCC(C)CC2)nc2ccc(NC(=O)C3CCC(C)CC3)cc12 (stereo not given) 11.2 µM, N=c1c2c(-c3ccccc3)c(-c3ccccc3)n(Cc3ccco3)c2ncn1CCCn1ccnc1 7.94 µM, Cc1cc(N2CCCCC2)nc2ccc(NC(=O)C3CCC(C)CC3)cc12 (stereo not given) 17.8 µM, S=C(NCCCc1cnc[nH]1)NCCCN(Cc1ccc(Cl)c(Cl)c1)c1ccc(Br)cn1 2.24 µM, O=C(/C=C/c1ccc(O)cc1)c1ccc(O)cc1O 4.47 µM, COc1cccc(CN(C)c2nc(-c3cccs3)nc3ccccc23)c1 2.51 µM, CCN(CC)c1ccc(C(=O)Nc2ccc3nc(N4CCOCC4)cc(C)c3c2)cc1 15.8 µM, Cc1cc(C)cc(N(CC(=O)NC2CCCCCC2)S(=O)(=O)c2c(C)[nH]c(=O)[nH]c2=O)c1 0.794 µM, Cc1cc(N2CCOCC2)nc2ccc(NC(=O)C3CCC(C)CC3)cc12 (stereo not given) 3.16 µM, CCN(CC)c1cc(C)c2cc(NC(=O)C3CCC(C)CC3)ccc2n1 (stereo not given) 28.2 µM, COc1ccc(Nc2nc(-c3cccs3)nc3ccccc23)cc1 2.51 µM, Cc1cc(N2CCOCC2)nc2ccc(NC(=O)CCC3CCCC3)cc12 15.8 µM, CCOc1ccc(N(CC(=O)Nc2ccc(C)cc2)S(=O)(=O)c2c(C)[nH]c(=O)[nH]c2=O)cc1 12.6 µM, Cc1cc(N2CCN(c3ncccn3)CC2)nc2ccc(NC(=O)C3CCC(C)CC3)cc12 (stereo not given) 5.01 µM
